# Results filed as inconclusive are left out. A call without a number means that no potency is given here. A number with no mark means an inactive call. Activity calls are given as the source filed them. Calls come from the whole dose curve; as a rule, active = well fitted curve in the direction sought with a large enough effect; inconclusive = small, poorly fitted or top-dose-only effect, or another doubt; inactive = no such curve, though single readings can be large; an effect the other way counts as inactive or inconclusive.
# Assays:
# CRL-7250 = normal cell line; assay: qHTS assay to identify novel small-molecules to repurpose for Merkel cell carcinoma treatment (AID 1296009); conditions: MCC and control cell lines, CellTiter-Glo viability, 72 h; at 44.8 µM (top of the series) unless noted; note: nearly all actives have a fitted effect of over 60% in size
# Summary of the method: (§1)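 CellTiter-Glo luminescence after 72 hr compound exposure at 37 degree celsius gave cell viability. Libraries NPC and MIPE were run as 8- and 11-point dose responses; RLUs normalized to DMSO (negative) and no-cell (cytotoxicity) controls.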
# NIH3T3 [1] = assay: Cytotoxic Profiling of Annotated Libraries Using Quantitative High-Throughput Screening (AID 1296008); conditions: Five cell lines viability, CellTiter-Glo ATP luminescence, 48-72 h; max response: hits give low values; note: nearly all actives have a fitted effect of over 60% in size
# Summary of the method: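 Cells exposed to compounds for 48 or 72 hr at 37 degrees Celsius. Viability read as ATP-coupled luminescence with CellTiter-Glo after 10 min at room temperature.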
# HACAT = assay: qHTS assay to identify novel small-molecules to repurpose for Merkel cell carcinoma treatment (AID 1296009); conditions: MCC and control cell lines, CellTiter-Glo viability, 72 h; at 44.8 µM (top of the series) unless noted; note: nearly all actives have a fitted effect of over 60% in size
# Summary of the method: as §1
# MCC-13 = assay: as above; conditions: MCC and control cell lines, CellTiter-Glo viability, 72 h; series mostly up to 46 µM
# Summary of the method: as §1
# MCC-26 = assay: as above; conditions: MCC and control cell lines, CellTiter-Glo viability, 72 h; series mostly up to 46 µM
# Summary of the method: as §1
# MKL-1 = assay: as above; conditions: MCC and control cell lines, CellTiter-Glo viability, 72 h; series mostly up to 46 µM
# Summary of the method: as §1
# MKL-2 = assay: as above; conditions: MCC and control cell lines, CellTiter-Glo viability, 72 h; series mostly up to 46 µM
# Summary of the method: as §1
# UISO = assay: as above; conditions: MCC and control cell lines, CellTiter-Glo viability, 72 h; series mostly up to 46 µM
# Summary of the method: as §1
# WaGa = assay: as above; conditions: MCC and control cell lines, CellTiter-Glo viability, 72 h; series mostly up to 46 µM
# Summary of the method: as §1
# C33A = assay: Primary qHTS to identify gynecologic anti-cancer compounds using libraries of approved drugs and bioactive compounds (AID 1345084); conditions: Gynecologic cancer cell panel viability, ATPlite luminescence, 48 h; series mostly up to 57.5 µM; note: nearly all actives have a fitted effect of over 55% in size
# Summary of the method: (§2)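 Luminescence from the ATPlite ATP-monitoring reagent indicates viable cell number; lower signal means cytotoxicity. Cells received compound 16 h after seeding and were exposed for 48 h across five concentrations.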
# CAOV3 = assay: as above; conditions: Gynecologic cancer cell panel viability, ATPlite luminescence, 48 h; series mostly up to 57.5 µM
# Summary of the method: as §2
# CASKI = assay: as above; conditions: Gynecologic cancer cell panel viability, ATPlite luminescence, 48 h; series mostly up to 57.5 µM
# Summary of the method: as §2
# Es-2 = assay: as above; conditions: Gynecologic cancer cell panel viability, ATPlite luminescence, 48 h; series mostly up to 57.5 µM
# Summary of the method: as §2
# HeLa = assay: as above; conditions: Gynecologic cancer cell panel viability, ATPlite luminescence, 48 h; series mostly up to 57.5 µM
# Summary of the method: as §2
# Hek293T = assay: as above; conditions: Gynecologic cancer cell panel viability, ATPlite luminescence, 48 h, control line for the selectivity index; series mostly up to 57.5 µM
# Summary of the method: as §2
# JEG-3 = assay: as above; conditions: Gynecologic cancer cell panel viability, ATPlite luminescence, 48 h; series mostly up to 57.5 µM
# Summary of the method: as §2
# OV90 = assay: as above; conditions: Gynecologic cancer cell panel viability, ATPlite luminescence, 48 h; series mostly up to 57.5 µM
# Summary of the method: as §2
# NIH3T3 [2] = assay: qHTS assay to identify novel small-molecules to repurpose for Merkel cell carcinoma treatment (AID 1296009); conditions: MCC and control cell lines, CellTiter-Glo viability, 72 h; at 44.8 µM (top of the series) unless noted; note: nearly all actives have a fitted effect of over 60% in size
# Summary of the method: as §1
# Potency is the fitted concentration of half-maximal effect.
smiles,measurement,setting,value
Cc1cnc(NC(=O)C2=C(O)c3ccccc3S(=O)(=O)N2C)s1,outcome,CRL-7250,inactive
CC[N+]1(CC)CCC(OC(=O)C(O)(c2ccccc2)c2ccccc2)C1 (stereo unspecified),max response,NIH3T3 [1],4.46%
same,outcome,HACAT,inactive
same,outcome,MCC-13,inactive
same,Potency,MCC-26,inactive
same,Potency,MKL-1,inactive
same,Potency,MKL-2,inactive
same,Potency,UISO,inactive
same,Potency,WaGa,inactive
same,Potency,C33A,inactive
same,outcome,CAOV3,inactive
same,outcome,CASKI,inactive
same,Potency,Es-2,inactive
same,Potency,HeLa,inactive
same,outcome,Hek293T,inactive
same,outcome,JEG-3,inactive
same,Potency,OV90,inactive
CC(CN(C)C)C(C)(O)Cc1ccc(Cl)cc1 (stereo unspecified),outcome,CRL-7250,inactive
CC(=O)OCC(=O)[C@@]1(O)[C@H](OC(C)=O)C[C@H]2[C@@H]3CCC4=CC(=O)C=C[C@]4(C)[C@@]3(F)[C@@H](O)C[C@@]21C,outcome,CRL-7250,inactive
Nc1nc2ccc(OC(F)(F)F)cc2s1,outcome,CRL-7250,inactive
S=P(N1CC1)(N1CC1)N1CC1,outcome,CRL-7250,inactive [at 92 µM]
CCC(CC)(CNC(=O)CCCO)c1cccc(OC)c1,outcome,NIH3T3 [1],inactive
same,outcome,MCC-13,inactive
same,Potency,MCC-26,inactive
same,Potency,MKL-1,inactive
same,Potency,MKL-2,inactive
same,outcome,NIH3T3 [2],inactive
same,Potency,UISO,inactive
same,Potency,WaGa,inactive
same,Potency,C33A,inactive
same,outcome,CAOV3,inactive
same,outcome,CASKI,inactive
same,Potency,Es-2,inactive
same,Potency,HeLa,inactive
same,outcome,Hek293T,inactive
same,outcome,JEG-3,inactive
same,Potency,OV90,inactive
CCOc1ncc(F)c(=O)[nH]1,outcome,CRL-7250,inactive
C#CC(O)(C=CCl)CC (stereo unspecified),outcome,NIH3T3 [1],inactive
same,outcome,HACAT,inactive
same,outcome,MCC-13,inactive
same,Potency,MKL-1,inactive
same,Potency,MKL-2,inactive
same,outcome,NIH3T3 [2],inactive
same,Potency,UISO,inactive
same,Potency,WaGa,inactive
same,Potency,C33A,inactive
same,outcome,CAOV3,inactive
same,outcome,CASKI,inactive
same,Potency,Es-2,inactive
same,Potency,HeLa,inactive
same,outcome,Hek293T,inactive
same,outcome,JEG-3,inactive
same,Potency,OV90,inactive
CCN(CC)C(C)CN1c2ccccc2Sc2ccccc21 (stereo unspecified),outcome,CRL-7250,inactive
CCOc1nc2cccc(C(=O)O)c2n1Cc1ccc(-c2ccccc2-c2nn[nH]n2)cc1,outcome,CRL-7250,inactive
C[C@@H]1CC2=CC(=O)CC[C@@H]2[C@H]2CC[C@@]3(C)[C@@H](CC[C@]3(C)O)[C@@H]21,max response,NIH3T3 [1],-27.8%
same,outcome,MCC-13,inactive
same,Potency,MCC-26,inactive
same,Potency,MKL-1,inactive
same,Potency,MKL-2,inactive
same,Potency,UISO,inactive
same,Potency,WaGa,inactive
same,Potency,C33A,inactive
same,outcome,CAOV3,inactive
same,outcome,CASKI,inactive
same,Potency,Es-2,inactive
same,Potency,HeLa,inactive
same,outcome,Hek293T,inactive
same,outcome,JEG-3,inactive
COc1cccc2c1C(=O)c1c(O)c3c(c(O)c1C2=O)C[C@@](O)(C(=O)CO)CC3OC1CC(N2CCOC(OC)C2)C(O)C(C)O1 (stereo partly specified),Potency,NIH3T3 [1],6.7 nM (active)
same,Potency,UISO,18.8 nM (active)
same,Potency,WaGa,23.7 nM (active)
same,Potency,C33A,282 nM (active)
same,Potency,HeLa,224 nM (active)
same,Potency,OV90,447 nM (active)
O=C(O)c1ccccc1-c1ccc(C(F)(F)F)cc1,outcome,CRL-7250,inactive
C[C@]12CC[C@H]3[C@@H](CCC4=CC(=O)CC[C@@H]43)[C@@H]1CC[C@@H]2OC(=O)CCc1ccco1,max response,NIH3T3 [1],-2.06%
same,outcome,HACAT,inactive
same,outcome,MCC-13,inactive
same,Potency,WaGa,inactive
same,Potency,C33A,inactive
same,outcome,CAOV3,inactive
same,outcome,CASKI,inactive
same,Potency,Es-2,inactive
same,Potency,HeLa,3160 nM (active)
same,outcome,Hek293T,inactive
same,outcome,JEG-3,inactive
same,Potency,OV90,inactive
O=c1[nH]c2ccccc2n1C1CCNCC1,outcome,NIH3T3 [1],inactive
same,outcome,CRL-7250,inactive
same,outcome,MCC-13,inactive
same,Potency,MKL-1,inactive
same,Potency,MKL-2,inactive
same,outcome,NIH3T3 [2],inactive
same,Potency,UISO,inactive
same,Potency,WaGa,inactive
same,Potency,C33A,inactive
same,outcome,CAOV3,inactive
same,outcome,CASKI,inactive
same,Potency,Es-2,inactive
same,Potency,HeLa,inactive
same,outcome,Hek293T,inactive
same,outcome,JEG-3,inactive
same,Potency,OV90,inactive
CCNC(=O)/C=C/c1cccc(Br)c1,outcome,CRL-7250,inactive
CCCOC(=O)c1cncn1C(C)c1ccccc1 (stereo unspecified),max response,NIH3T3 [1],3.77%
same,outcome,HACAT,inactive
same,outcome,MCC-13,inactive
same,Potency,MKL-1,inactive
same,Potency,MKL-2,inactive
same,Potency,UISO,inactive
same,Potency,WaGa,inactive
same,Potency,C33A,inactive
same,outcome,CAOV3,inactive
same,outcome,CASKI,inactive
same,Potency,Es-2,inactive
same,Potency,HeLa,inactive
same,outcome,Hek293T,inactive
same,outcome,JEG-3,inactive
same,Potency,OV90,inactive
c1ccc(N2CCNCC2)cc1,outcome,NIH3T3 [1],inactive
same,outcome,HACAT,inactive
same,outcome,MCC-13,inactive
same,Potency,MKL-1,inactive
same,Potency,MKL-2,inactive
same,outcome,NIH3T3 [2],inactive
same,Potency,UISO,inactive
same,Potency,WaGa,inactive
same,Potency,C33A,inactive
same,outcome,CAOV3,inactive
same,outcome,CASKI,inactive
same,Potency,Es-2,inactive
same,Potency,HeLa,inactive
same,outcome,Hek293T,inactive
same,outcome,JEG-3,inactive
same,Potency,OV90,inactive
O=C(O)c1ccc(=O)[nH]c1,outcome,NIH3T3 [1],inactive
same,outcome,CRL-7250,inactive
same,outcome,HACAT,inactive
same,outcome,MCC-13,inactive
same,Potency,MCC-26,inactive
same,Potency,MKL-1,inactive
same,Potency,MKL-2,inactive
same,outcome,NIH3T3 [2],inactive
same,Potency,UISO,inactive
same,Potency,WaGa,inactive
same,Potency,C33A,inactive
same,outcome,CAOV3,inactive
same,outcome,CASKI,inactive
same,Potency,Es-2,inactive
same,Potency,HeLa,inactive
same,outcome,Hek293T,inactive
same,Potency,OV90,inactive
CCCCOC(=O)c1ccc(N)cc1,outcome,CRL-7250,inactive
CC[N+](CC)(CCNC(=O)C(=O)NCC[N+](CC)(CC)Cc1ccccc1Cl)Cc1ccccc1Cl,outcome,CRL-7250,inactive
